Only a selection was taken, and hits are over-represented in it overall.
GIRK2 activator: Activators of human GIRK2-containing channels | P48051 | HEK293 GIRK2/NPY4 cells, thallium flux fluorescence | activation (% efficacy), % for hits at 37.5 µM | 34,000 tested, under 10 active | AID 1259324;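 active means primary screen hit, no activity in plain HEK293 cells, and in GIRK2-only cells above 5% efficacy rising with concentration; inactive means the rest, including fluorescent compounds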;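 further: efficacy is normalized control-subtracted fluorescence 15 s after thallium addition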
AMPAR-TARP mod: modulates AMPAR-stargazin complexes | O88602+P19491 | HEK293 GluA2+stargazin, membrane potential dye (FDSS), glutamate EC50; hits were called plate by plate, in both directions | calls only at 30 µM | 3.5% of 40,000 active | AID 1259245;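 active means any of four per-well response measures lying three or more SD from its plate-wide compound average, in either direction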
Active calls of the source: *; i = inactive; x = no result shown; + = active, no number.

SMILES	GIRK2 activator	AMPAR-TARP mod
COc1cc(S(=O)(=O)Nc2cc(Cl)ccc2O)c(OC)cc1C	i	i
COc1ccccc1-c1c(C)oc2cc(OCC=C(C)C)ccc2c1=O	x	+
NC(=O)Cn1nnn(-c2ccc(NC(=O)C3COc4ccccc4O3)cc2)c1=O (configuration not stated)	i	i
COc1ccc(-c2noc(-c3c(C)cc(C)n(CC(=O)Nc4ccc(OC)c(Cl)c4)c3=O)n2)cc1	i	+
CCc1ccc(OCCOCC(O)CN2CCN(Cc3ccc4c(c3)OCO4)CC2)cc1 (configuration not stated)	x	+
COc1ccc(-c2ccc(NC(=O)COc3ccc(C(=O)c4ccccc4)cc3)cc2)nn1	i	i
Cc1cccc(-n2nnnc2SC(C)C(=O)Nc2cc(C)on2)c1 (configuration not stated)	x	i
O=C(c1ccc2c(c1)OCCO2)N(Cc1ccncc1)c1nc2c(F)cccc2s1	i	i
COc1ccc(-c2cc(CC(=O)Nc3ccc(OC(F)(F)F)cc3)no2)cc1OC	i	i
CCCOc1cn(-c2ccc(F)cc2)nc1C(=O)Nc1cc(OC)c(OC)c(OC)c1	i	i
COc1ccc(OC)c2c1sc(=NC(=O)c1cc(C)no1)n2C	i	i
Cc1cc(C)n(CCNC(=O)c2ccc(N3CCCC3)nn2)n1	i	i
O=C(CCCS(=O)(=O)c1ccc(Cl)cc1)Nc1cccc(-c2nc3ccccc3o2)c1	x	i
Cc1cnc2c(c1SCC(=O)NC1CCCC1)c(=O)n(C)c(=O)n2C	i	i
COc1ccccc1C1(CNC(=O)Nc2cccc(C(F)(F)F)c2)CCOCC1	i	i
O=C(c1ccc2ccccc2n1)N1CCN(c2cc(-c3cccnc3)[nH]n2)CC1	i	x
CCN1CCN(c2nc3c(c(=O)n(C)c(=O)n3C)n2CC(O)COc2ccccc2)CC1 (configuration not stated)	x	i
Cn1c(-c2ccccc2)nn(CCNC(=O)Cc2ccccc2)c1=O	i	i
O=C(/C=C/c1cccc([N+](=O)[O-])c1)N(CCN1CCOCC1)c1nc2ccc(F)cc2s1	x	+
O=S(=O)(NCC1COC2(CCCCC2)O1)c1ccc(Cl)cc1 (configuration not stated)	i	+
O=c1c(O)c(-c2ccccc2)oc2ccccc12	x	i
CS(=O)(=O)c1ccc2nc(NC(=O)c3ccc(=O)n(Cc4c(F)cccc4Cl)c3)sc2c1	i	i
COc1ccc(S(=O)(=O)NCC#CCN2CCc3ccccc3C2)cc1C	i	+
COCCNC(=O)C(=O)NCC1(c2cccs2)CC1	i	i
COc1ccc(C(=O)C2C(=O)N(c3ccccc3)N=C2C)cc1OC (configuration not stated)	i	i
SMILES	GIRK2 activator	AMPAR-TARP mod
COc1ccc(S(=O)(=O)N2CCC(C(=O)Nc3nc4ccccc4s3)CC2)cc1	i	i
O=C(NCc1ccsc1)c1cccc(C(F)(F)F)c1	i	+
O=C(CCCS(=O)(=O)c1ccc(Cl)cc1)Nc1ccc(O)c(-c2nc3ccccc3s2)c1	x	i
CCOc1ccc2ccccc2c1C(=O)NCC(c1cccs1)N(C)C (configuration not stated)	i	+
COC(=O)/C=C1\S/C(=N\Nc2nc(C)cc(C)n2)N(c2ccccc2)C1=O	x	+
NC(=O)CSc1nc(-c2ccccc2)c(NC(=O)CCCc2ccccc2)s1	i	+
CN(C)C(CNC(=O)C1(c2ccc(Cl)cc2)CCCC1)c1ccsc1 (configuration not stated)	i	+
CC(Oc1ccccc1F)C(=O)NCCCn1nc(-c2ccco2)ccc1=O (configuration not stated)	i	+
COc1ccc(-n2ccnc(SCC(=O)Nc3c(C)cc(C)cc3C)c2=O)cc1	x	i
Cc1ccccc1NC(=O)Cn1c(Cc2ccccc2)nc2ccccc21	i	+
COc1cccc2cc(C(=O)NCC3CCN(c4ncccn4)CC3)c(=O)oc12	i	+
Cc1cc(Nc2ccccc2)nc(N2CCN(C(=O)c3ccc4c(c3)OCO4)CC2)n1	x	i
COc1ccc(C)cc1N1CCCn2c1nc1c2c(=O)n(Cc2ccc(C)cc2)c(=O)n1C	x	i
COc1ccc(C(CNC(=O)C(=O)NC2CCCC2)N2CCOCC2)cc1 (configuration not stated)	i	i
C#CCOCC(O)CN1CCN(c2cc(Cl)ccc2C)CC1 (configuration not stated)	i	i
O=C(/C=C/c1ccccc1)Nc1ccc2c(c1)N(C(=O)c1ccccc1)CCC2	i	+
O=C(C1=COCCO1)N(CCN1CCOCC1)c1nc2ccccc2s1	x	i
Cc1cc(-c2nnc(NC(=O)c3ccc(Cl)cc3)o2)nn1C	i	+
Brc1ccc(-c2ccc(SCc3ccncc3)nn2)cc1	i	i
O=S(=O)(NCC(O)c1ccc(C(F)(F)F)cc1)c1ccc2c(c1)CCCC2 (configuration not stated)	i	i
CCOCCN1N=C(c2ccc(F)cc2)Cn2c1nc1c2c(=O)n(C)c(=O)n1C	x	i
Cc1nnsc1C(=O)N1CCN(c2nccn2C)CC1	i	i
CCOC(=O)N1CCN(C(=O)CN2CCC(c3cccs3)CC2)CC1	i	x
COc1ccc(Cl)cc1NC(=O)C(=O)NCC(c1cccs1)N(C)C (configuration not stated)	i	+
O=C(NCCc1c[nH]c2ccccc12)c1ccc2c(c1)[nH]c(=S)n1c3ccccc3nc21	i	i
SMILES	GIRK2 activator	AMPAR-TARP mod
CCn1nc(C(=O)N(CCCN(C)C)c2nc3cc(C)cc(C)c3s2)cc1C	i	x
O=C(CCCS(=O)(=O)c1ccccc1)Nc1nc(-c2cc([N+](=O)[O-])cs2)cs1	i	+
COc1cccc(OC)c1C(=O)Nc1ccc([N+](=O)[O-])cn1	x	i
Cc1cc(N(C)C)nc(NCCNC(=O)c2cnccn2)n1	i	+
O=C(/C=C/c1ccc2c(c1)OCO2)NCC1CCN(C(=O)c2cc3ccccc3o2)CC1	i	+
COc1ccc(C(=O)NCCn2ncc3c(N4CCCCCC4)ncnc32)cc1OC	i	i
COc1ccc(C(=O)NCCS(=O)(=O)N2CCCCC2)cc1	x	i
Cc1cc(-c2nnc(NC(=O)c3ccc(S(=O)(=O)N(C)C)cc3)o2)nn1C	i	+
Cn1c(C(F)(F)F)nn(CCNC(=O)C2(c3ccc(Cl)cc3)CCCC2)c1=O	i	i
CCOc1ccccc1NC(=O)c1n[nH]nc1Nc1cccc(F)c1	i	i
O=C(Nc1ccccc1Cl)c1ccc(=O)n(Cc2ccccc2F)c1	i	i
CCc1cccc2sc(N3CCN(C(=O)Cc4ccc(S(=O)(=O)CC)cc4)CC3)nc12	x	+
Cn1ccnc1N1CCN(C(=O)CCSc2ccccc2)CC1	i	i
O=C(Cn1cccn1)N1CCN(c2ccc(C(F)(F)F)cn2)CC1	i	i
CC(=O)Cn1c(=O)c2c(nc3n(-c4cccc(C)c4)c(C)c(C)n23)n(C)c1=O	x	i
O=C(Nc1ccc2c(c1)CN(C(=O)C1CC1)CC2)c1ccsc1	i	i
COc1cc(C)ccc1OCC(=O)N1CCN(c2ccc3nnc(C)n3n2)CC1	i	+
Cc1cccc(NC(=O)c2cc3c(=O)n(C)c(=O)n(C)c3s2)c1C	i	i
